Whole data set: some 16,000 sequences, median “Z-score” near -0.37, cut for the highest 2% near 3.1. Shown is part of a subset that was picked to be rich in the highest values.
system: RBM10 RRM1-ZnF-RRM2 (GST-tagged construct); assay: RNAcompete 7-mer binding Z-score; higher = stronger binding preference
Experimental: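 RNAcompete: 20 pmol GST-tagged RBM10 RNA-binding constructs were incubated with a designed RNA pool of about 241,000 sequences up to 41 nt (1.5 nmol) on glutathione beads for 30 min at 4 °C and washed. Bound RNAs were identified by microarray hybridisation. Each RNA 7-mer is scored by a one-sided Z-score of its enrichment, computed over probes that contain the 7-mer within longer pool sequences.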

Row | Sequence | RNAcompete 7-mer binding Z-score
1 | GGGAGUG | 3.84
2 | AAAUGUA | 0.0859
3 | GGGUAUG | 3.69
4 | UCGGGAG | 1.18
5 | AAUGGAA | 3.27
6 | UGGUGGC | 1.72
7 | UUCCCUG | -0.737
8 | AUAGACA | 0.0532
9 | AUUUUCU | -0.803
10 | GGUGAAA | 1.83
11 | AACGGGU | 3.25
12 | AAGGACA | 3.12
13 | UCAGUCA | -0.493
14 | CGGUAGG | 2.15
15 | UAAGGGU | 3.54
16 | ACUUGGU | -0.267
17 | CAUAACU | -0.592
18 | CGGUGGA | 2.27
19 | AGGGACU | 1.09
20 | AGGGAUU | 2.37
21 | AAGGUAA | 3.65
22 | AGGGUGU | 3.03
23 | UAUCAAU | -0.46

Row | Sequence | RNAcompete 7-mer binding Z-score
24 | CAGGGAG | 3.08
25 | UCAAUGG | 1.28
26 | UCAAGCU | -0.621
27 | GGAAGGA | 4.61
28 | AUAAGGA | 2.16
29 | AUGGGAU | 3.25
30 | AGUGGAU | 2.33
31 | AGGUAGG | 3.72
32 | AGGUAGA | 2.42
33 | GGGAGUA | 2.34
34 | UUCCGUC | -0.726
35 | CAUGGGU | 2.58
36 | GCGGGAU | 2.38
37 | UCAUUAU | -0.621
38 | CUGGGAU | 0.964
39 | ACGGGAC | 2.19
40 | AAGCAGA | 0.672
41 | GGAUCAA | 1.19
42 | AAGUGGG | 3.5
43 | ACUAGAA | -0.187
44 | AGAUAGG | 2.87
45 | CAUGGGA | 2.16
46 | CCCCAAU | -0.755

Row | Sequence | RNAcompete 7-mer binding Z-score
47 | UGGUGGU | 2.37
48 | AUGGAGG | 4.33
49 | CACAAUU | -0.577
50 | AUGACCC | -0.57
51 | AGGUAUG | 1.95
52 | UAAGGGA | 3.09
53 | UUGGGGA | 2.27
54 | UUCAUUU | -0.737
55 | CAAUAGG | 1.3
56 | UGUGGUG | 1.57
57 | CGAGCGU | 0.166
58 | CGGUAAG | 1.52
59 | GAACCUG | -0.683
60 | ACAAUCU | -0.795
61 | CGAGGGA | 3.11
62 | UUUGUCC | -0.85
63 | GCAGGAA | 2.07
64 | AGGGGUU | 2.42
65 | AGAGGGU | 2.21
66 | AGUUCCU | -0.77
67 | GGUGGGG | 4.34
68 | GGGAAUG | 3.43
69 | UAAGGUA | 1.39

Row | Sequence | RNAcompete 7-mer binding Z-score
70 | GGGACCA | 1.9
71 | UAUGGAA | 1.22
72 | CAGGAGA | 2.02
73 | CUUCUCA | -0.981
74 | UCCAGCC | -0.799
75 | ACAUAUC | -0.526
76 | GGGAGGA | 3.24
77 | GAUAGGG | 4.38
78 | GUGGGUU | 2.54
79 | GAGGGCA | 1.99
80 | AGAACGG | 1.84
81 | AGGGUAA | 4.77
82 | CGAAUGG | 1.4
83 | UCUAGCA | -0.712
84 | GAGUAGG | 3.6
85 | CGAACGG | 1.41
86 | AGAUGGU | 1.63
87 | UAACGCU | -0.646
88 | UCACAAG | -0.256
89 | GCGGGGC | 2.5
90 | GCGGAGG | 3.25
91 | UCUGUCC | -0.81

Source: the supplement of paper PMC5499739
